Test results: PubChem BioAssay (Tox21)
Records with an inconclusive call do not appear. Activity calls are given as the source filed them. Unless noted, the call rests on the fitted dose curve; in most records, active means well fitted curve in the direction sought with a large enough effect in the repeat runs; inconclusive means weak or mixed curves; inactive means no such curve, though single readings can be large; an effect the other way counts as inactive or inconclusive.

How the values were obtained:
[1] = qHTS assay for small molecule agonists of the p53 signaling pathway (AID 651631; calls by dose curve; further: nearly all actives have a fitted effect of over 15% in size)
Procedure, shortened: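 Testing took place in human colorectal HCT-116 cells with stable p53RE-driven beta-lactamase. After 16 h of compound exposure at 37 °C, a FRET substrate was added and fluorescence recorded 2 h later.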

[2] = qHTS assay for small molecules that induce genotoxicity in human embryonic kidney cells expressing luciferase-tagged ATAD5 (AID 651632); further: nearly all actives have a fitted effect of over 15% in size
Procedure, shortened: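 Genotoxicity read-out via ATAD5-luciferase: HEK293T cells, 16 hr compound incubation at 37C, Amplite detection.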

[3] = qHTS assay for small molecule agonists of the p53 signaling pathway - cell viability (AID 651633; calls by dose curve; further: series mostly up to about 83 µM; nearly all actives have a fitted effect of over 30% in size)
Procedure, shortened: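 p53RE-bla cells, seeded at 4,000 per well and rested 5 h at 37 C/5% CO2, received compounds in DMSO for 16 h at 37 C. CellTiter-Glo was then added, and luminescence was read after 30 min at room temperature to gauge cytotoxicity.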

[4] = qHTS assay for small molecules that induce genotoxicity in human embryonic kidney cells expressing luciferase-tagged ATAD5 - cell viability (AID 651634; calls by dose curve; further: nearly all actives have a fitted effect of over 25% in size)
Procedure, shortened: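 Live-cell protease activity (CellTiter-Fluor, fluorescence) indicates viability. HEK293T cells with luciferase-tagged ATAD5; 15.5 hr compound treatment at 37C.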

[5] = qHTS assay for small molecule disruptors of the mitochondrial membrane potential - cell viability (AID 720634; calls by dose curve;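 further: human HepG2 liver cancer cells; series mostly up to about 83 µM; nearly all actives have a fitted effect of over 20% in size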)
Procedure, shortened: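 Human hepatoma HepG2 cells were treated for 1 hr with test chemicals, then given m-MPI dye and CellTiter-Glo. Cell viability reflects luminescence proportional to cellular ATP.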

[6] = qHTS assay to test for compound auto fluorescence at 590 nm (red) in HepG2 cells (AID 720674)
Procedure, shortened: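 Intrinsic compound fluorescence in the red window (Ex/Em 540/590 nm) is measured in attached HepG2 cells exposed for 1 hr, DMSO vehicle as baseline, benchmarked to Rose Bengal sodium.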

[7] = qHTS assay to test for compound auto fluorescence at 535 nm (green) in HepG2 cells (AID 720675)
[8] = qHTS assay to test for compound auto fluorescence at 460 nm (blue) in HEK293 cells (AID 720678)
Procedure, shortened: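 Cells were seeded and left to adhere for 4-5 hr at 37C. Compounds were then pin-transferred. After an overnight incubation at 37C under 5% CO2, intrinsic fluorescence at 405/460 nm was measured and referenced to triamterene.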

[9] = qHTS assay to test for compound auto fluorescence at 590 nm (red) in HEK293 cells (AID 720679)
Procedure, shortened: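 Each well held 2,000 HEK293 cells in medium containing 10% dialyzed FBS. Following 4-5 hr attachment at 37C, 23 nL test compound or DMSO was added; plates sat overnight, and red fluorescence (540/590nm) was recorded.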

[10] = qHTS assay to test for compound auto fluorescence at 460 nm (blue) in HEK293 cell free culture (AID 720681)
Procedure, shortened: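 Test compounds were pinned into cell-free culture medium (DMEM with 10% FBS) and fluorescence was read directly at Ex/Em 405/460 nm. Signals were expressed as fluorescence equivalents of triamterene, with DMSO vehicle as control.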

[11] = qHTS assay to test for compound auto fluorescence at 535 nm (green) in HEK293 cell free culture (AID 720682)
Procedure, shortened: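 DMEM + 10% FBS, cell-free; cpd or DMSO pinned in; Ex485/Em535 read; output as fluorescein-equivalent signal.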

[12] = qHTS assay to test for compound auto fluorescence at 590 nm (red) in HEK293 cell free culture (AID 720683)
Procedure, shortened: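 Tox21 10K library compounds were pinned into cell-free DMEM with 10% FBS and fluorescence was read at excitation 540 nm. Activity is expressed as Rose Bengal sodium equivalency.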

[13] = qHTS assay to test for compound auto fluorescence at 590 nm (red) in HepG2 cell free culture (AID 720684)
Procedure, shortened: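 Measured in medium alone (MEM containing 10% FBS) following pintool addition of compound; emission at 590 nm with 540 nm excitation, referenced to Rose Bengal sodium.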

[14] = qHTS assay to test for compound auto fluorescence at 460 nm (blue) in HepG2 cell free culture (AID 720685)
Procedure, shortened: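 Compound (23 nL) or DMSO pinned into cell-free MEM with 10% FBS; blue fluorescence read at 405/460 nm excitation/emission, expressed as auto-fluorescence equivalency to triamterene.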

[15] = qHTS assay to test for compound auto fluorescence at 535 nm (green) in HepG2 cell free culture (AID 720686)
[16] = qHTS assay to test for compound auto fluorescence at 460 nm (blue) in HepG2 cells (AID 720687)
Procedure, shortened: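 Cells (2,000/well in MEM with 10% FBS) attached overnight at 37 C, then were exposed to compound or DMSO for 1 hr at 37 C, 5% CO2. Fluorescence read at Ex/Em 405/460 nm, expressed as triamterene-equivalent signal.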

[17] = target: Glucocorticoid receptor (Homo sapiens) (UniProt P04150); experiment: qHTS assay to identify small molecule agonists of the glucocorticoid receptor (GR) signaling pathway (AID 720691; active means well fitted activation curve with a large enough effect in the signal ratio in the repeat runs, not every such curve was filed as active; the % refers to the signal ratio)
Procedure, shortened: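 Beta-lactamase reporter activity, read as fluorescence intensity, was measured in GR-bla HeLa cells exposed to compounds for 18 h at 37 C and then loaded with LiveBLAzer B/G FRET substrate for 2 h at room temperature.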

[18] = target: Glucocorticoid receptor (Homo sapiens) (UniProt P04150); experiment: qHTS assay to identify small molecule antagonists of the glucocorticoid receptor (GR) signaling pathway (AID 720692; active means well fitted inhibition curve with a large enough effect in the signal ratio in the repeat runs, not every such curve was filed as active; the % refers to the signal ratio)
Procedure, shortened: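 Fluorescence from cleaved LiveBLAzer B/G FRET substrate reports GRE-driven beta-lactamase in HeLa cells; compounds are tested against 5 nM dexamethasone (final) over 18 h at 37 C, substrate incubation 2 h at room temperature.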

[19] = qHTS assay to test for compound auto fluorescence at 535 nm (green) in HEK293 cells (AID 720680)

Measured: Potency

Glucocorticoid receptor (Homo sapiens), sequence (P04150 whole entry, looked up): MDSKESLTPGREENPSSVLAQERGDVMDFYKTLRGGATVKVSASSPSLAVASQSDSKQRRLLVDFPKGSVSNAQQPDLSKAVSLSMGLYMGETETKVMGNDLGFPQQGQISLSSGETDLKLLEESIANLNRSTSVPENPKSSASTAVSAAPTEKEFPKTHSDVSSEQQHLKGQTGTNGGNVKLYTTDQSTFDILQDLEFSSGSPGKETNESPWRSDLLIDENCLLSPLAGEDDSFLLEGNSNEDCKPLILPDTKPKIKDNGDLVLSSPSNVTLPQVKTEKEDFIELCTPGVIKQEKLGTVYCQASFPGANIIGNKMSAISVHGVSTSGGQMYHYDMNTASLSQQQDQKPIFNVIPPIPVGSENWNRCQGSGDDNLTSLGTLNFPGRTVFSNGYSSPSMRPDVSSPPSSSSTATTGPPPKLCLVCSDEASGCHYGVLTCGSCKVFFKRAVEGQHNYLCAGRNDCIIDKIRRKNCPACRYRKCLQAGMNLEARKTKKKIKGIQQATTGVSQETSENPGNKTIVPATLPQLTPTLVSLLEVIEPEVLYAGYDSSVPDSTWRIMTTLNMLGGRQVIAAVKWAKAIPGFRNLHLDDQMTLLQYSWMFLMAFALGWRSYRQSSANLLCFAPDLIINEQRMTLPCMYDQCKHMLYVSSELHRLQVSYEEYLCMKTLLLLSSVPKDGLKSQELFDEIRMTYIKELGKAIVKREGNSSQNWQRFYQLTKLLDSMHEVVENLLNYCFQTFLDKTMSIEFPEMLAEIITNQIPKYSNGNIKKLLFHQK

Cc1ccnc2c1NC(=O)c1cccnc1N2C1CC1
not listed: [19]
inactive: all other assays above

CCCCC/C=C/CC1CC(=O)OC1=O (stereo not given)
not listed: [17] | [18]
inactive: all other assays above

CCCC(=O)c1ccccc1
not listed: [10]
inactive: all other assays above

C=C(C)C(=O)O
not listed: [6] | [10] | [18] | [19]
inactive: all other assays above

CCCCOCCOC(=O)c1ccccc1C(=O)OCCOCCCC
not listed: [10] | [12] | [17] | [18] | [19]
inactive: all other assays above

CCN(CC)C(=O)Nc1ccc(OCC(O)CNC(C)(C)C)c(C(C)=O)c1 (stereo not given)
not listed: [10] | [19]
inactive: all other assays above

CC(C)(C)c1ccccc1
not listed: [12] | [17] | [18]
inactive: all other assays above
